Among the test systems are NCI-H23 lung; NCI-H226 lung; NCI-H322M lung; HOP-62 NSCLC; NCI-H460 lung; HOP-92 NSCLC; NCI-H522 lung; A549/ATCC NSCLC; 786-0 renal; COLO 205 colon.
What all share (assay): NCI-60 one-dose screen, 48 h (100 = growth as untreated, 0 = no growth, -100 = all killed)
Common to all, as to conditions: 10 µM unless noted

Structures are written as SMILES. The panel holds about 83,000 compounds, 20% with a hit somewhere; the sample as a whole holds those more often.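 48-hour exposure, single concentration, 96-well plates; percent growth endpoint where 0 means no net growth. Active: below 10.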 A number with no mark means an inactive call. Activity calls are given as the source filed them.

As for `O=[N+]([O-])c1cc(Cl)c2[nH]c3c(Cl)cc([N+](=O)[O-])cc3c2c1`, the growth is 9.08% (active) in the experiment on NCI-H23 lung; -0.747% (active) in the experiment on NCI-H226 lung; -0.868% (active) in the experiment with NCI-H322M lung; 15.3% with HOP-62 NSCLC; -15.8% (active) with NCI-H460 lung; -14.3% (active) with HOP-92 NSCLC. In addition, the growth was -44% (active) in the experiment with NCI-H522 lung, -42% (active) with A549/ATCC NSCLC, 8.87% (active) with 786-0 renal and -73.6% (active) in the experiment with COLO 205 colon.
For the molecule `Cc1ccc(NS(=O)(=O)c2cc(C)ccc2C)cc1`, the growth is 59.2% in the experiment on NCI-H23 lung; 79.1% with NCI-H226 lung; 88.7% in the experiment with NCI-H322M lung; 49.3% in the experiment with HOP-62 NSCLC; 14.4% in the experiment with NCI-H460 lung; 39.6% in the experiment with HOP-92 NSCLC. Besides, the growth in the experiment on NCI-H522 lung is 11.5%; in the experiment on A549/ATCC NSCLC, 33.5%; in the experiment on 786-0 renal, 61%; in the experiment on COLO 205 colon, 32.8%.
Consider `Cc1ccc(S(=O)(=O)/C(=C\c2ccc(Cl)cc2)C(=O)c2ccccc2)cc1`, for which the growth was 102% in the experiment on NCI-H23 lung; 97.9% with NCI-H226 lung; 101% in the experiment with NCI-H322M lung; 104% in the experiment with HOP-62 NSCLC; 106% in the experiment on NCI-H460 lung; 94.6% in the experiment with HOP-92 NSCLC. Also, the growth was 96.3% with NCI-H522 lung, 106% in the experiment with A549/ATCC NSCLC, 103% in the experiment with 786-0 renal and 102% in the experiment with COLO 205 colon.
As to `CCCCC(CC)OC(=O)C(Br)CC` (stereo not given), the growth in the experiment with NCI-H23 lung was 92.7%; in the experiment with NCI-H226 lung, 108%; in the experiment on NCI-H322M lung, 101%; in the experiment on HOP-62 NSCLC, 111%; in the experiment with NCI-H460 lung, 109%; in the experiment with HOP-92 NSCLC it was 95.8%. The growth is 103% in the experiment with NCI-H522 lung, 103% in the experiment on A549/ATCC NSCLC, 98.4% in the experiment with 786-0 renal and 111% in the experiment on COLO 205 colon.
Turning to `OCCCCCCNc1ncnc2cc(Cl)ccc12`, the growth with NCI-H23 lung was 95%; in the experiment with NCI-H226 lung, 84.1%; in the experiment with NCI-H322M lung, 105%; with HOP-62 NSCLC, 88.5%; in the experiment with NCI-H460 lung it was 94.2%; with HOP-92 NSCLC, 74.6%. The growth in the experiment with NCI-H522 lung was 87.8%; with A549/ATCC NSCLC, 95.6%; with 786-0 renal, 100%; with COLO 205 colon, 103%.
As to `CCN(CC)CCC(CNc1ccnc2cc(Cl)ccc12)c1ccccc1` (stereo not given), the growth was 80.3% with NCI-H23 lung; 63% with NCI-H226 lung; 93.7% in the experiment with NCI-H322M lung; 78.4% with HOP-62 NSCLC; 67.7% with NCI-H460 lung; 21.1% with HOP-92 NSCLC. The growth with NCI-H522 lung is 18%; in the experiment on A549/ATCC NSCLC, 70.4%; in the experiment on 786-0 renal it was 69.8%; with COLO 205 colon, -39% (active).
On to `O=C(O)c1cn(C2CC2)c2cc(N3CCN(C(=O)/C=C/c4ccc(Cl)cc4)CC3)c(F)cc2c1=O`, for which the growth with NCI-H23 lung was 86.8%; in the experiment with NCI-H226 lung, 91.5%; in the experiment on NCI-H322M lung it was 71.5%; in the experiment on HOP-62 NSCLC, 80.8%; in the experiment on NCI-H460 lung it was 58.7%; in the experiment on HOP-92 NSCLC it was 57.4%. Moreover, the growth in the experiment on NCI-H522 lung was 75.1%; in the experiment on A549/ATCC NSCLC, 77.4%; with 786-0 renal, 76.4%; in the experiment on COLO 205 colon, 98.9%.
With `CC(C)NCCCNC1=C(Cl)C(=O)c2ccccc2C1=O`, the growth was 16.3% with NCI-H23 lung; 93.1% in the experiment on NCI-H226 lung; 105% with NCI-H322M lung; 98.3% in the experiment on HOP-62 NSCLC; 87.2% in the experiment on NCI-H460 lung; 110% in the experiment on HOP-92 NSCLC. The growth is 91.9% in the experiment on NCI-H522 lung, 81.7% in the experiment with A549/ATCC NSCLC, 113% in the experiment with 786-0 renal and 95.4% in the experiment on COLO 205 colon.
As for `Cc1cc(N/N=C/c2nc(-c3ccccc3)oc2C)c2cc(Br)ccc2n1`, the growth was 88.6% with NCI-H23 lung; 88.3% in the experiment with NCI-H226 lung; 94.3% with NCI-H322M lung; 87.5% in the experiment with HOP-62 NSCLC; 73.6% in the experiment on NCI-H460 lung; 71.9% in the experiment on HOP-92 NSCLC. For the same molecule, the growth in the experiment on NCI-H522 lung is 80.6%; with A549/ATCC NSCLC it was 87%; in the experiment with 786-0 renal it was 86.7%; with COLO 205 colon, 85.6%.
For `NC(=O)c1c(NC(=S)Nc2ccc(OC(F)(F)F)cc2)sc2c1CCC1(C2)OCCO1`, the growth in the experiment with NCI-H23 lung is 94.7%; with NCI-H226 lung, 92.9%; with NCI-H322M lung it was 89.2%; in the experiment with HOP-62 NSCLC, 99.9%; with NCI-H460 lung, 99.1%; in the experiment with HOP-92 NSCLC, 96.3%. In addition, the growth was 83% in the experiment on NCI-H522 lung, 97.3% with A549/ATCC NSCLC, 98.5% in the experiment with 786-0 renal and 108% in the experiment with COLO 205 colon.
Consider `COc1ccc(NC(=O)CSc2nc(-c3ccc(OC)c(OC)c3)cc(-c3cc(OC)c(OC)c(OC)c3)n2)cc1`, for which the growth is 101% with NCI-H23 lung; 108% in the experiment on NCI-H226 lung; 90.4% in the experiment with NCI-H322M lung; 106% with HOP-62 NSCLC; 97.7% in the experiment with NCI-H460 lung; 76.8% in the experiment with HOP-92 NSCLC. Also, the growth in the experiment on NCI-H522 lung was 79.6%; in the experiment with A549/ATCC NSCLC, 95.7%; with 786-0 renal, 95.1%; in the experiment on COLO 205 colon, 82.5%.
`C=C1CCC2C3(C)COC(C)(C)OC3CCC2(C)C1C/C=C1/C(=O)OCC1Oc1ccccc1OC` (stereo not given): the growth in the experiment on NCI-H23 lung is 92.2%; in the experiment with NCI-H226 lung, 79.7%; in the experiment with NCI-H322M lung it was 96.6%; in the experiment with HOP-62 NSCLC, 105%; in the experiment on NCI-H460 lung, 102%; with HOP-92 NSCLC, 116%. Also, the growth is 17.5% in the experiment with NCI-H522 lung, 97.7% with A549/ATCC NSCLC, 99.9% in the experiment on 786-0 renal and 102% in the experiment on COLO 205 colon.
With `CCN(CC)c1ccc(C(=N)c2ccc(N(CC)CC)cc2)cc1`, the growth with NCI-H23 lung was -52.9% (active); with NCI-H226 lung, -33.5% (active); with NCI-H322M lung it was 16.2%; with HOP-62 NSCLC, -82.7% (active); in the experiment with NCI-H460 lung, -44.5% (active); with HOP-92 NSCLC, -30.6% (active). For the same molecule, the growth in the experiment with NCI-H522 lung was -62.4% (active); in the experiment with A549/ATCC NSCLC, 6.12% (active); in the experiment on 786-0 renal, -55.2% (active); in the experiment with COLO 205 colon it was -96.6% (active).

The record behind these values is PubChem BioAssay (NCI).
